# In PubChem BioAssay (NCATS):
# Results filed as inconclusive are left out. Where a call stands in place of a potency, no number is given. Active and inactive are the calls of the source. Calls follow the shape of the dose curve; as a rule, active = well fitted curve in the direction sought with a large enough effect; inconclusive = small, poorly fitted or top-dose-only effect, or another doubt; inactive = no such curve, though single readings can be large; an effect the other way counts as inactive or inconclusive.
# Tests used:
# [1] = qHTS assay for measurement of the activity of small molecule inhibitors on Zika virus induced Caspase-3 activity in human astrocytoma cells (AID 1224859); conditions: SNB-19 ZIKV-induced caspase-3/7, luminescence, 6 h; series mostly up to 45.7 µM
# How it was run: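 Luminescent caspase-3/7 read-out (30 min reagent, room temperature) in human SNB-19 cells infected 6 h with ZIKV (2 FFU/cell) after 1 h compound pre-incubation; Data were normalised to uninfected and infected wells.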
# [2] = qHTS Screen of the MIPE 4.0 Collection Against Ewings Sarcoma (TC71) (AID 1259253); conditions: TC71 Ewing sarcoma viability, CellTiter-Glo, 48 h; series mostly up to 45.8 µM; also: nearly all actives have a fitted effect of over 40% in size; also: potency is read from the fitted curve at half-maximal effect
# How it was run: (§1)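 Viability screen: 48 h incubation at 37C, 95% humidity, 5% CO2 with serially titrated compound, followed by CellTiter-Glo readout.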
# [3] = qHTS Screen of the MIPE 4.0 Collection Against Ewings Sarcoma (TC32) (AID 1259256); conditions: TC32 Ewing sarcoma viability, CellTiter-Glo, 48 h; series mostly up to 45.8 µM; also: nearly all actives have a fitted effect of over 45% in size
# How it was run: as §1
# [4] = qHTS Screen of the MIPE 4.0 Collection Against Ewings Sarcoma (RDES) (AID 1259252); conditions: RD-ES Ewing sarcoma viability, CellTiter-Glo, 48 h; series mostly up to 45.8 µM; also: nearly all actives have a fitted effect of over 35% in size; also: potency is read from the fitted curve at half-maximal effect
# How it was run: as §1
# [5] = qHTS Screen of the MIPE 4.0 Collection Against Ewings Sarcoma (EW8) (AID 1259255); conditions: EW8 Ewing sarcoma viability, CellTiter-Glo, 48 h; series mostly up to 45.8 µM; also: nearly all actives have a fitted effect of over 35% in size; also: potency is read from the fitted curve at half-maximal effect
# How it was run: as §1
# [6] = qHTS assay to identify small molecule inhibitors of chordoma cells - UCH-1 (AID 1259355); conditions: UCH-1 chordoma viability, CellTiter-Glo, 48 h, combination, with auranofin plus four topoisomerase inhibitors; series mostly up to 46.1 µM; also: nearly all actives have a fitted effect of over 55% in size
# How it was run: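 Screening used approved and investigational drugs in 15-point titration against 800 seeded cells per well. A fixed combination of auranofin with camptothecin, doxorubicin, rubitecan and topotecan followed compound addition, and growth was scored by CellTiter-Glo after 48hr.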
# [7] = Identifying Small Molecule Inhibitors of Pancreatic Cancer Stem Cells (Panc1, Spheroid) (AID 1259359); conditions: Panc1 spheroid cancer stem cell viability;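 also: potency is read from the fitted curve at half-maximal effect; compound exposure lasted 48 h before reading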
# Source text: Progenitor-like cancer cells, often referred to as cancer stem cells (CSC), are believed to be the drivers of therapeutic resistance and rapid recurrence. CSCs are postulated to reside in specific niches characterized by low oxygen tension, limited nutrient supply, and high redox load. Selectively targeting CSC, alone or in combination with cytotoxic agents, as a means to produce durable remissions is an appealing concept. Modeling these cells in in vitro setting is an important step in finding new therapies and/or targets. Multiple reports highlight that forcing cells in culture into 3-dimensionaly architectures (spheroids) re-establishes key progenitor-like transcriptional signatures. Pancreatic cancer is among the diseases with the most dismal outlook which is driven, largely, by recurance following front-line therapies. […] In hopes of deriving new insight into the targeting of these pancreatic CSCs we examined three established pancreatic cancer cell lines in cytotoxicity assays versus a collection of approved and investigational drugs. Importantly, we screened these lines as traditional monolayer (2D) and spheroid (3D) formats to gain an appreciation of agents with differential activity.
# Multicellular tumor spheroids from Panc1, MiaPaCa-2, and the primary low-passage tissue culture line SB.06 were seeded in stem cell media (SCM) in nonadherent 6-well plates coated with hydrogel (Corning Life Sciences, Chelmsford, Mass) and pancreatic spheres generated for 14 days before screening. Cells were seeded into 1536-well solid-bottom white tissue culture treated Greiner Bio One Plates (789173-F) using a MultiDrop Combi (Thermofisher Scientific) dispenser and a small sterile cassette. One column was media alone to be used as a :"no cells" control. The plates were then covered with sterilized stainless steel gasketed lids from Kalypsys. After allowing cells to attach for 4 hours, 23 nL of test compound or control (negative control DMSO and positive control 9.2 uM Bortezomib-final) were added from a 1536-well polypropylene compound source plate to each well using a 1536 head pin tool from Kalypsys. Cells were then incubated for 48 hours at 37C, 95% relative humidity and 5% CO2. After 48 hours, plates were removed from the incubator and 3 uL of CellTiter-Glo (Promega) was added using an Aurora Flying Reagent Dispenser Bioraptor. Plates were incubated at room temperature for 10 minutes prior to reading the luminescence on the Viewlux (PerkinElmer). The relative luciferase units are used to calculate the percent activity using the activity of DMSO in the cells and no cells columns for normalization of no inhibition and full inhibition respectively.
# [8] = Identifying Small Molecule Inhibitors of Pancreatic Cancer Stem Cells (SN12C, Adherent) (AID 1259358); conditions: viability/growth inhibition; series mostly up to 46.1 µM;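 also: cell survival measured after 48 h of compound exposure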; also: potency is read from the fitted curve at half-maximal effect
# How it was run: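 Monolayer and spheroid cultures are compared. Spheroids form over 14 days in stem cell medium on hydrogel-coated low-attachment plates, then are exposed to compound for 48 h before CellTiter-Glo luminescence.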
# [9] = Identifying Small Molecule Inhibitors of Pancreatic Cancer Stem Cells (A2780, Spheroid) (AID 1259357); conditions: Potency: A2780 spheroid viability; series mostly up to 46.1 µM;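 also: potency is read from the fitted curve at half-maximal effect; compound exposure lasted 48 h before the ATP luminescence read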
# How it was run: (§2)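 Adherent (2D) versus sphere (3D) formats; spheres generated 14 d in SCM beforehand. Compound transferred by pin tool after 4 h, 48 h incubation, CellTiter-Glo endpoint.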
# [10] = Identifying Small Molecule Inhibitors of Pancreatic Cancer Stem Cells (SN12C, Spheroid) (AID 1259360); conditions: Potency: SN12C spheroid viability; series mostly up to 46.1 µM
# How it was run: as §2
smiles,measurement,setting,value
C[C@]12CC[C@@H]3c4ccc(O)cc4C[C@@H](CCCCCCCCCS(=O)CCCC(F)(F)C(F)(F)F)[C@H]3[C@H]1CC[C@H]2O (some centres not stated),Potency,[1],inactive
same,Potency,[2],14.8 µM (active)
same,Potency,[3],inactive
C[N+]1(C)[C@@H]2CC(OC(=O)[C@H](CO)c3ccccc3)C[C@H]1[C@H]1O[C@@H]12 (some centres not stated),Potency,[1],inactive
same,Potency,[4],inactive
same,Potency,[2],inactive
same,Potency,[5],inactive
same,Potency,[3],inactive
same,Potency,[6],inactive
O=C(NCc1ccncc1)C12C[C@H]3C[C@@H](C1)CC(c1ccc(Cl)cc1)(C3)C2,Potency,[1],inactive
same,Potency,[2],26.4 µM (active)
Cc1c(O)cccc1C(=O)N[C@@H](CSc1ccccc1)[C@H](O)CN1C[C@H]2CCCC[C@@H]2C[C@@H]1C(=O)NC(C)(C)C,Potency,[1],inactive
same,Potency,[2],20.9 µM (active)
same,Potency,[5],23.5 µM (active)
C[C@H]1[C@H](NC(=O)C(=NOC(C)(C)C(=O)O)c2csc(N)n2)C(=O)N1S(=O)(=O)O,Potency,[1],inactive
same,Potency,[2],inactive
same,Potency,[5],inactive
CC[C@]1(O)C[C@@H]2CN(CCc3c([nH]c4ccccc34)[C@@](C(=O)OC)(c3cc4c(cc3OC)N(C=O)[C@@H]3C45CCN4CC=C[C@](CC)([C@H]45)[C@@H](OC(C)=O)[C@]3(O)C(=O)OC)C2)C1 (some centres not stated),Potency,[1],inactive
same,Potency,[4],16.6 µM (active)
same,Potency,[2],20.9 µM (active)
same,Potency,[3],inactive
CC1CCC(C(=O)N(c2cc(C#CC(C)(C)C)sc2C(=O)O)C2CCC(O)CC2)CC1 (configuration not stated),Potency,[1],inactive
same,Potency,[2],26.4 µM (active)
same,Potency,[3],inactive
COc1cc(N2CCC(N3CCN(C)CC3)CC2)ccc1Nc1ncc(Cl)c(Nc2ccccc2S(=O)(=O)C(C)C)n1,Potency,[7],0.418 µM (active)
c1ccc2c(-c3cnn4cc(-c5ccc(N6CCNCC6)cc5)cnc34)ccnc2c1,Potency,[7],26.4 µM (active)
O=C(O)CCC1CCC(c2cc(F)ccc2F)(S(=O)(=O)c2ccc(Cl)cc2)CC1 (configuration not stated),Potency,[7],3.32 µM (active)
CC(=O)c1ccc(S(=O)(=O)NC(=O)NC2CCCCC2)cc1,Potency,[1],inactive
same,Potency,[6],inactive
N#Cc1ccc(NC(=O)Nc2ccccc2Br)c2n[nH]nc12,Potency,[1],inactive
same,Potency,[8],inactive
O=C(O)c1cc(-c2ccccc2)nc2ccccc12,Potency,[1],inactive
same,Potency,[6],inactive
COc1ncc(-c2ccc3nccc(-c4ccnnc4)c3c2)cc1NS(=O)(=O)c1ccc(F)cc1F,Potency,[1],inactive
same,Potency,[9],0.132 µM (active)
same,Potency,[8],inactive
same,Potency,[7],0.0074 µM (active)
COc1cc2ncnc(Nc3ccc(F)c(Cl)c3)c2cc1OCCCN1CCOCC1,Potency,[4],10.8 µM (active)
CS(=O)c1ccc(-c2nc(-c3ccc(F)cc3)c(-c3ccncc3)[nH]2)cc1 (configuration not stated),Potency,[1],inactive
same,Potency,[8],inactive
same,Potency,[10],inactive
NC(N)=Nc1nc(CSCC/C(N)=N/S(N)(=O)=O)cs1,Potency,[1],inactive
same,Potency,[6],inactive
O=C1NCC2(CCN(CCc3ccccc3)CC2)O1,Potency,[1],inactive
same,Potency,[6],inactive
Cc1cccc(C)c1OCC(C)N (configuration not stated),Potency,[1],inactive
same,Potency,[6],inactive
CN(C)CCC(c1ccccc1)c1ccccn1 (configuration not stated),Potency,[1],inactive
same,Potency,[6],inactive
O=C(N[C@@H](c1ccccc1)[C@@H]1CCCCN1)c1cccc(C(F)(F)F)c1Cl,Potency,[1],inactive
same,Potency,[8],inactive
same,Potency,[10],inactive
OC[C@@H](O)[C@H](O)[C@H](O)[C@@H](O)CO,Potency,[1],inactive
same,Potency,[6],inactive
CC(=O)O[C@]1(C(C)=O)CC[C@H]2[C@@H]3C=C(Cl)C4=CC(=O)[C@@H]5C[C@@H]5[C@]4(C)[C@H]3CC[C@@]21C,Potency,[1],inactive
same,Potency,[6],inactive
CCN(CC)CCNC(=O)c1ccc(N)cc1,Potency,[1],inactive
same,Potency,[6],inactive
O=C(O)CCc1nc(-c2ccccc2)c(-c2ccccc2)o1,Potency,[1],inactive
same,Potency,[6],inactive
O=C(O)Cc1cccc2ccccc12,Potency,[1],inactive
same,Potency,[6],inactive
O=C(NCCN1CCOCC1)c1ccc(Cl)cc1,Potency,[1],inactive
same,Potency,[6],inactive
CCN1CCC[C@H]1CNC(=O)c1cc(S(N)(=O)=O)ccc1OC,Potency,[1],inactive
same,Potency,[6],inactive
CC(C)[C@H](CO)Nc1nc(Nc2ccc(C(=O)O)c(Cl)c2)c2ncn(C(C)C)c2n1,Potency,[1],inactive
same,Potency,[10],inactive
CC(=O)N[C@@H](CS)C(=O)O,Potency,[1],inactive
same,Potency,[6],inactive
O=c1[nH]cnc2c1ncn2[C@H]1CC[C@@H](CO)O1,Potency,[1],inactive
same,Potency,[6],inactive
CO[C@H]1C[C@@H]2CC[C@@H](C)[C@@](O)(O2)C(=O)C(=O)N2CCCC[C@@H]2C(=O)O[C@H]([C@H](C)C[C@@H]2CC[C@H](OCCO)[C@H](OC)C2)CC(=O)[C@H](C)C=C(C)[C@@H](O)[C@@H](OC)C(=O)[C@H](C)C[C@H](C)C=CC=CC=C1C,Potency,[1],inactive
same,Potency,[8],18.7 µM (active)
same,Potency,[7],26.4 µM (active)
CCCCC1C(=O)N(c2ccccc2)N(c2ccccc2)C1=O,Potency,[1],inactive
same,Potency,[6],inactive
